Screening data from PubChem BioAssay.
DT40 TDP1 no CPT: qHTS for Inhibitors of human tyrosyl-DNA phosphodiesterase 1 (TDP1): qHTS in cells in absence of CPT. DT40 Tdp1-/- hTDP1 cells, no CPT, ATP luminescence, 48 h. AID 686978, 2013. Potency, µM (doses to about 46.2 µM), for inactives: at the top dose activity change, negative = growth inhibition, actives largely listed as inhibitors. actives 15% (n = 420,000); further: potency means the concentration at half of the fitted maximal effect; nearly all actives have a fitted effect of over 55% in size
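Chicken DT40 Tdp1-/- cells complemented with human TDP1, screened without camptothecin (DMSO vehicle only), 400 cells/well. Compounds pin-transferred, cells incubated at 37 °C for at least 48 hr. Growth read as ATP-dependent luminescence (CellTiter-Glo, 30 min at RT).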
HT1080 IDH1KD tx: qHTS for induction of synthetic lethality in tumor cells producing 2HG: qHTS for the HT-1080-IDH1KD cell line; HT-1080 IDH1 knockdown viability, ATP luminescence, 48 h; AID 686971, 2013; Potency, µM (top dose mostly 46.1 µM), inactives show at the highest dose activity, negative = toxicity, most hits filed as cytotoxic; actives 2% (n = 360,000);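 further: potency means the concentration at half of the fitted maximal effect; 0% = DMSO wells and -100% = cell-free medium wells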
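CellTiter-Glo luminescence after 48 h compound exposure at 37 degrees C of IDH1-knockdown HT-1080 cells in 5% FBS RPMI. %Activity scaled between DMSO wells and cell-free media wells, with curves fitted and assigned curve classes.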
IL1B secr inh: qHTS for Inhibitors of Inflammasome Signaling: IL-1-beta AlphaLISA Primary Screen. THP-1 LPS/ATP IL-1B secretion, AlphaLISA, 16 h; active compounds read low. activity change, % at 57.5 µM. actives 4.7% (n = 360,000); in the data active means activity change below about -50%; inconclusive means mostly about -30% to -49%
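Secreted IL-1B measured by AlphaLISA bead assay after 16 h compound exposure of THP-1 cells; compounds (final up to 57.5 uM) added 1 h before LPS (250 ng/mL) and ATP (1.25 mM) stimulation; lower signal means less secretion.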
TDP1 cell CPT: qHTS for Inhibitors of human tyrosyl-DNA phosphodiesterase 1 (TDP1): qHTS in cells in presence of CPT; Potency, µM (titrated, usually from 46.2 µM), inactives show at the highest dose activity change, negative = growth inhibition, actives largely listed as inhibitors; chicken DT40 Tdp1-/-;hTDP1 cells + 20 nM CPT, ATP luminescence, 48 h; actives 12% (n = 420,000); further: potency means the concentration at half of the fitted maximal effect; nearly all actives have a fitted effect of over 55% in size
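Chicken DT40 Tdp1-/- cells stably complemented with human TDP1 were seeded at 400 cells/well in medium containing 20 nM camptothecin, exposed to pin-transferred compounds, and grown at 37 °C for at least 48 hr. Viability was read as ATP luminescence.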
HT1080NT lethal: qHTS for induction of synthetic lethality in tumor cells producing 2HG: qHTS for the HT-1080-NT fibrosarcoma cell line; HT-1080-NT fibrosarcoma viability, CellTiter-Glo ATP luminescence, 48 h; Potency, µM (top dose mostly 46.1 µM), inactives show at the highest dose activity, negative = less viability, most hits filed as cytotoxic; actives 1.6% (n = 360,000);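 further: NT is the 2HG producing partner of a matched IDH1 knockdown line; potency means the concentration at half of the fitted maximal effect; 0% = DMSO-treated cells and -100% = media-only wells without cells; nearly all actives have a fitted effect of over 55% in size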
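Toxicity toward the 2HG-producing NT line was scored as %Activity, normalised to DMSO and no-cell wells, from CellTiter-Glo luminescence after 48 hours' treatment.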
Numbers without * were called inactive; ? = inconclusive; nt = no result given; [ ] = remark or other dose. Shown are actives, neighbours in structure and some others; about 19% of the full set was active somewhere. Unless noted, the call rests on the fitted dose curve; in most records, active means well fitted curve in the direction sought with a large enough effect; inconclusive means small, poorly fitted or top-dose-only effect, or another doubt; inactive means no such curve, though single readings can be large; an effect the other way counts as inactive or inconclusive. Unless noted, on the % scale 0 is the no-effect control and ±100 the full control effect.

SMILES | DT40 TDP1 no CPT | HT1080 IDH1KD tx | IL1B secr inh | TDP1 cell CPT | HT1080NT lethal
COc1ccc(-n2cnnc2SCC(=O)N2CCN(c3ccccc3)CC2)cc1 | ? | 1.9% | -9.8 | -20.3% | -2.5%
O=C(Nc1cccc(C(F)(F)F)c1)c1cccnc1NCCc1ccccc1 | 16.4µM* | ? | -67.4* | ? | ?
CCCS(=O)(=O)N1CCCC(c2nc(-c3ccc(OC)cc3)no2)C1 (configuration not stated) | -20.7% | 6.2% | ? | -27.3% | 4.6%
O=C(Nc1ccccc1N1CCN(C(=O)c2ccc(Cl)cc2)CC1)c1ccc([N+](=O)[O-])o1 | ? | ? | -76.2* | 20.6µM* | ?
Cc1nc(C(=O)NNC(=O)c2ccc(Cl)cc2)cs1 | 11.6µM* | ? | 66.4 | 16.4µM* | -35.3%
CCCCn1c(N)c(N(CCOC)C(=O)c2cc(Cl)nc3ccccc23)c(=O)[nH]c1=O | 2.3% | -0.7% | 35.5 | 3.3% | -0.5%
COc1cc(NC(=O)c2ccnc(N)c2)cc(C(=O)Nc2cccc(C(F)(F)F)c2)c1 | 20.6µM* | 14.6% | -18.5 | 23.1µM* | ?
CC(O)(c1ccccc1)c1nc(-c2ccc3c(c2)OCO3)cs1 (configuration not stated) | -17.7% | ? | 16.7 | -13.5% | ?
O=C1/C(=C/C=C/c2ccco2)SC(=S)N1c1ccc(O)cc1 | ? | -19.8% | -22.8 | 18.4µM* | -19.2%
CSc1cccc(NC(=O)C2CCN(S(=O)(=O)c3ccc4[nH]c(=O)ccc4c3)CC2)c1 | -9.5% | nt | nt | -15.7% | nt
Cc1ccc(C)c(N2CCN(S(=O)(=O)c3ccc4c(c3)CCCN4C(=O)C3CCC3)CC2)c1 | 18.4µM* | nt | nt | 16.4µM* | nt
COc1ccccc1C(=O)NCCN1CCCC1 | -16.4% | 0.2% | -7.7 | -9.2% | 5.3%
CCCc1cc2c(=O)c(-c3ccc4c(c3)OCCO4)coc2cc1OS(C)(=O)=O | ? | -8.1% | -53.6* | ? | -2.6%
Cc1oc(-c2ccccc2NC(=O)c2ccccc2)nc1CNC(=O)C1CC(=O)OC12CCCCC2 (configuration not stated) | 4.6% | nt | nt | -4.2%[9.04 µM] | nt
CC1Sc2ccc(S(=O)(=O)N3CCC(C(=O)N(C)Cc4ccco4)CC3)cc2NC1=O (configuration not stated) | ? | -19.6% | -12.3 | 14.6µM* | -22.9%
CCc1c(C)sc(NC(=O)c2ccoc2C)c1C(N)=O | ? | -9.6% | -56.2* | ? | 2.7%
O=c1oc2c(O)c(O)cc3c(=O)oc4c(O)c(O)cc1c4c23 | -4.2% | ? | -51.1* | ? | ?
CCOC(=O)C1CN(S(=O)(=O)c2ccc(OC)cc2)c2cc(CC(=O)OC)ccc2O1 (configuration not stated) | -27.4% | -8.6% | 16.4 | ? | -0.5%
COc1cc(C)ccc1OCCSc1nc2ccc(NC(=O)c3ccc4c(c3)OCO4)cc2s1 | ? | nt | nt | -26.6% | nt
CN(CC(=O)OCC(=O)c1c(N)n(C)c(=O)n(C)c1=O)S(=O)(=O)c1ccc(Cl)cc1 | -24.5% | -0.9% | -3.8 | -24.7% | 2.2%
N#CC(CCc1ccc([N+](=O)[O-])cc1)(CCc1ccc([N+](=O)[O-])cc1)C(N)=O | 13µM* | -19.0% | -0.2 | 23.1µM* | 0.0%
CCOC(=O)c1ccc(NC(=O)c2nc(S(=O)(=O)Cc3ccccc3)ncc2Cl)cc1 | 1.3µM* | 2.91µM* | -104.7* | 0.461µM* | 5.8µM*
CCCc1c(C(=O)N/N=C(\C)c2ccccc2O)nnn1-c1nonc1N | 8.2µM* | -13.4% | 0.0 | 8.2µM* | -13.3%
Cc1ccc(C)c(CNC(=O)CCn2cccn2)c1 | -16.8% | nt | nt | -0.8% | nt
CCN(CC)S(=O)(=O)c1ccc(N2CCOCC2)c(NC(=O)c2cc(=O)[nH]c3ccccc23)c1 | -3.5% | 12.7% | 5.6 | -10.7% | 5.2%
SMILES | DT40 TDP1 no CPT | HT1080 IDH1KD tx | IL1B secr inh | TDP1 cell CPT | HT1080NT lethal
CCOC(=O)c1cc(-c2ccc(F)cc2)n(CCC(=O)NC2CCC(C)CC2)c1C (configuration not stated) | 16.4µM* | nt | nt | ? | nt
CCOC(=O)C1(Cc2ccc(OC)cc2)CCN(C(=O)c2ccoc2C)CC1 | ? | -0.2% | -4.6 | ? | 0.7%
OC(c1ccc(F)cc1)c1nc(-c2ccc(F)c(Cl)c2)cs1 (configuration not stated) | ? | ? | -11.1 | ? | ?
COc1ccc2c(ccc[n+]2CC(=O)c2ccccc2)c1 | 4.9% | -3.0% | 31.0 | ? | -10.8%
COc1ccc(CNc2cc(-c3ccc(OC)cc3)nc3nncn23)cc1 | 16.4µM* | nt | nt | ? | nt
Cc1ccc(C(CC(=O)Nc2ccc(C)cc2C)N2Cc3ccccc3C2=O)cc1 (configuration not stated) | 18.4µM* | nt | nt | 16.4µM* | nt
O=C(C[n+]1cccc2ccccc21)c1ccc(NC(=O)c2ccccc2)cc1 | 6.51µM* | -7.7% | 0.0 | 8.2µM* | -8.9%
CON1C(=O)C(=O)N(OC)C2CCCCC21 (configuration not stated) | 8.0% | 10.3% | -9.1 | 10.4% | 2.6%
CCSc1ccccc1C(=O)Nc1ccc(-c2nc3ccccc3s2)c(O)c1 | 13µM* | nt | nt | 9.2µM* | nt
O=C(Nc1ccc(-c2csc(Nc3ccccc3)n2)cc1)c1ccccc1 | 20.6µM* | -8.0% | 35.1 | 25.9µM* | -6.5%
O=C(NC(=S)N1CCN(c2ccccc2)CC1)c1ccc(S(=O)(=O)N2CCOCC2)cc1 | ? | 9.4% | -9.8 | ? | 4.3%
COc1ccc(S(=O)(=O)NCc2ccco2)cc1N(C)S(=O)(=O)c1ccccc1 | ? | 4.6% | 2.4 | -3.6% | 4.1%
COc1ccc(S(=O)(=O)N2CCN(c3ccccn3)CC2)cc1OC | -27.7% | -17.8% | 41.4 | -21.2% | 7.6%
Cc1ccc2[nH]c(O)c(N=NC(=O)C3CC3c3ccccc3)c2c1Br (configuration not stated) | 23.1µM* | 10.1% | 6.8 | 20.6µM* | 7.5%
O=C(OCC(O)COC(=O)c1cccnc1)c1cccnc1 | 7.1% | -6.3% | 14.4 | -4.0% | 0.5%
